Our source for the growth values is PubChem BioAssay (NCI).

Among the test systems are NCI-H23 lung; NCI-H226 lung; NCI-H322M lung; HOP-62 NSCLC; NCI-H460 lung; A549/ATCC NSCLC; 786-0 renal; COLO 205 colon; DU-145 prostate; K-562 leukemia; MALME-3M melanoma; MDA-MB-231 breast; RXF 393 renal; SF-268 CNS; SF-295 CNS; SF-539 CNS; UACC-257 melanoma; M14 melanoma; HCT-15 colon; NCI-H522 lung.
Common to all, as to assay: NCI-60 one-dose screen, 48 h (100 = growth as untreated, 0 = no growth, -100 = all killed)
Common to all, as to details: 10 µM unless noted

The panel holds about 83,000 compounds, 20% with a hit somewhere; the sample as a whole holds those more often.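 Activity criterion: percent growth below 10, measured after cells in 96-well plates were exposed to a single compound concentration for 48 hours.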 Unmarked numbers belong to inactive results. Calls of active or inactive are those of the source.

Regarding `CC(=O)Oc1ccc(C23c4ccccc4C2(OC(C)=O)c2cc(OC(C)=O)ccc23)cc1` (stereo unspecified), the growth with NCI-H23 lung is 96.2%; with NCI-H226 lung, 140%; with NCI-H322M lung, 107%; in the experiment with HOP-62 NSCLC, 53.1%; in the experiment on NCI-H460 lung, 88.7%; in the experiment on A549/ATCC NSCLC, 97%. Moreover, the growth was 69.3% in the experiment on 786-0 renal; 95.5% with COLO 205 colon; 103% with DU-145 prostate; 63.4% with K-562 leukemia; 137% in the experiment on MALME-3M melanoma; 73.9% in the experiment on MDA-MB-231 breast. Besides, the growth with RXF 393 renal is 93.5%; in the experiment on SF-268 CNS, 94.3%; in the experiment with SF-295 CNS it was 96.9%; in the experiment with SF-539 CNS it was 100%; with UACC-257 melanoma, 105%; with M14 melanoma, 104%. Moreover, the growth in the experiment with HCT-15 colon is 65.8%.
For the compound `Nc1cc(Cl)c(S(N)(=O)=O)cc1S(N)(=O)=O`, the growth is 87.1% with NCI-H23 lung; 92.8% with NCI-H226 lung; 87.9% with NCI-H322M lung; 111% in the experiment on HOP-62 NSCLC; 106% in the experiment with NCI-H460 lung; 68.8% with NCI-H522 lung. Further, the growth in the experiment with 786-0 renal is 100%; in the experiment with COLO 205 colon it was 109%; in the experiment on DU-145 prostate, 121%; in the experiment on K-562 leukemia, 104%; with MALME-3M melanoma, 84.5%; in the experiment with MDA-MB-231 breast, 113%. The growth in the experiment on SF-268 CNS is 113%; in the experiment on SF-295 CNS, 111%; in the experiment with SF-539 CNS it was 88.1%; in the experiment on M14 melanoma it was 108%; with HCT-15 colon it was 97.9%.
In the case of `COc1ccccc1[C@H]1c2[nH]c3ccccc3c2C[C@H]2C(=O)N(CCCCCCC(=O)NO)CC(=O)N12`, the growth with NCI-H23 lung was 52.3%; with NCI-H226 lung, 91.6%; in the experiment with NCI-H322M lung, 76.1%; in the experiment on NCI-H460 lung, 62.8%; with NCI-H522 lung, 10.5%; in the experiment with A549/ATCC NSCLC it was 76.5%. The growth in the experiment on 786-0 renal is 89.4%; with COLO 205 colon, 26.9%; in the experiment with DU-145 prostate, 43.7%; with K-562 leukemia it was 11.3%; in the experiment on MALME-3M melanoma it was -1.09% (active); with MDA-MB-231 breast, 66%. Moreover, the growth was 65.5% with RXF 393 renal; 94.3% with SF-268 CNS; 71.9% in the experiment with SF-295 CNS; 40.2% with SF-539 CNS; 26.5% with UACC-257 melanoma; 36.3% with M14 melanoma. In addition, in the experiment with HCT-15 colon, the growth is 87.1%.
Take `CO[C@H]1/C=C/O[C@@]2(C)Oc3c(C)c(O)c4c(O)c(c(/C=N/N5C(C)CN(Cc6ccccc6)CC5C)c(O)c4c3C2=O)NC(=O)/C(C)=C\C=C\[C@H](C)[C@H](O)[C@@H](C)[C@@H](O)[C@@H](C)[C@H](OC(C)=O)[C@@H]1C` (stereo partly specified): the growth is 14.7% with NCI-H23 lung; 68.1% in the experiment with NCI-H226 lung; 121% in the experiment on NCI-H322M lung; 89.1% with HOP-62 NSCLC; 54.9% in the experiment on NCI-H460 lung; -12.5% (active) with NCI-H522 lung. The growth is 68.7% with 786-0 renal; 80.1% with COLO 205 colon; 81.6% in the experiment with DU-145 prostate; 203% in the experiment on K-562 leukemia; 108% in the experiment with MALME-3M melanoma; 102% in the experiment with MDA-MB-231 breast. Also, the growth in the experiment on SF-268 CNS was 92.6%; in the experiment on SF-295 CNS, 41.1%; in the experiment with SF-539 CNS, 85.8%; in the experiment on UACC-257 melanoma, 117%; with M14 melanoma, 89.9%; with HCT-15 colon, 57.5%.
Take `COc1ccc2c(c1)C(=O)/C(=C/c1cccc(OCC(=O)c3ccccc3)c1)CC2`: the growth in the experiment on NCI-H23 lung is 87.4%; with NCI-H226 lung it was 75.9%; in the experiment on NCI-H322M lung, 108%; in the experiment on HOP-62 NSCLC it was 101%; in the experiment with NCI-H460 lung it was 113%; in the experiment on NCI-H522 lung, 64.7%. In addition, the growth with 786-0 renal is 87.6%; with COLO 205 colon it was 136%; in the experiment with K-562 leukemia, 33.4%; with MALME-3M melanoma, 97.6%; in the experiment with MDA-MB-231 breast, 83.6%; with SF-268 CNS, 91.8%. The growth with SF-295 CNS was 104%; in the experiment with SF-539 CNS it was 93.5%; in the experiment with UACC-257 melanoma it was 91.7%; with M14 melanoma, 92.2%; with HCT-15 colon, 89.7%.
Consider `CC1=NN(c2ccccc2Cl)C(=O)/C1=C\c1cn(S(=O)(=O)c2ccc(C)cc2)c2ccccc12`, for which the growth in the experiment on NCI-H23 lung is 83.9%; in the experiment with NCI-H226 lung, 79.9%; in the experiment with NCI-H322M lung, 105%; in the experiment with NCI-H460 lung it was 119%; with NCI-H522 lung it was 107%; in the experiment on A549/ATCC NSCLC it was 109%. In addition, the growth with 786-0 renal was 94.9%; in the experiment with COLO 205 colon, 142%; with DU-145 prostate, 114%; in the experiment on K-562 leukemia, 138%; with MALME-3M melanoma, 114%; in the experiment on MDA-MB-231 breast, 85.4%. Moreover, the growth was 137% with RXF 393 renal; 104% in the experiment with SF-268 CNS; 114% in the experiment on SF-295 CNS; 114% in the experiment on SF-539 CNS; 115% with UACC-257 melanoma; 82.1% in the experiment on M14 melanoma. The growth in the experiment on HCT-15 colon was 105%.
As to `Cc1ccc2c(c1)O/C(=C\c1ccc([N+](=O)[O-])o1)C2=O`, the growth in the experiment on NCI-H23 lung is 56.2%; in the experiment on NCI-H226 lung, 78.9%; with NCI-H322M lung, 68.6%; in the experiment with NCI-H460 lung, 25.4%; in the experiment on NCI-H522 lung, -66% (active); in the experiment with A549/ATCC NSCLC, 55.4%. Also, the growth is 5.37% (active) in the experiment with 786-0 renal; -41.8% (active) with COLO 205 colon; -1.53% (active) with DU-145 prostate; 2.06% (active) with K-562 leukemia; -10.5% (active) with MALME-3M melanoma; 48.4% in the experiment with MDA-MB-231 breast. Also, the growth with RXF 393 renal was -23.5% (active); in the experiment with SF-268 CNS it was 29.3%; in the experiment with SF-295 CNS, 94.3%; in the experiment with SF-539 CNS it was 44.5%; with UACC-257 melanoma it was 68.3%; with M14 melanoma, 55.8%. For the same compound, in the experiment with HCT-15 colon, the growth is 4.4% (active).
For the compound `N=C(N)/N=C(\CCc1nc2ccccc2[nH]1)c1nc2ccccc2[nH]1`, the growth was 93.4% in the experiment on NCI-H226 lung; 118% in the experiment on NCI-H322M lung; 97% in the experiment with HOP-62 NSCLC; 114% in the experiment on NCI-H460 lung; 96% in the experiment with NCI-H522 lung; 102% in the experiment with A549/ATCC NSCLC. Besides, the growth is 107% in the experiment on 786-0 renal; 103% in the experiment with COLO 205 colon; 111% with DU-145 prostate; 98.4% in the experiment on K-562 leukemia; 96.9% in the experiment with MALME-3M melanoma; 100% in the experiment on MDA-MB-231 breast. The growth with RXF 393 renal is 116%; with SF-268 CNS, 112%; with SF-295 CNS it was 120%; in the experiment on SF-539 CNS, 97.1%; in the experiment with UACC-257 melanoma, 109%; in the experiment with M14 melanoma, 96.4%.
